# Experimental data from PubChem BioAssay AID687030 (Broad Institute, 2013).
# Among all 1,400 compounds or so, about 10 (0.7%) were called active. No rule for the calls is given here. A selection follows. Entries with a potency or affinity are not part of this list.
# Test: viability loss in BHK-21 cells – cell-based, plate reader, cherry-pick samples, cytotoxicity control, dose response (AID 687030);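 also: cells were exposed to compound for three days before reading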
# Settings: series mostly up to 19.5 µM
row,Compound,outcome
1,C=CCC1NS(=O)(=O)OC(COC)C1C (configuration not stated),inactive
2,COCCCNc1oc(-c2ccccc2F)nc1C#N,inactive
3,COc1ccc(-c2cc(NC=O)c3ncc(-c4cc(OC)c(OC)c(OC)c4)n3c2)c(OC)c1,inactive
4,COC(=O)C(Cc1csc2ccc(Cl)cc12)NC(=O)c1ccc(Cl)cc1 (configuration not stated),inactive
5,COc1ccc(NC(=O)N[C@H]2CC[C@@H](CCn3cc(C4(O)CCCC4)nn3)O[C@@H]2CO)cc1,inactive
6,COc1ccc(NC(=O)N[C@@H]2CC[C@@H](CCNS(=O)(=O)c3cccc(Cl)c3)O[C@@H]2CO)cc1,inactive
7,O=C(c1cccc(Cl)c1)N1CCC2(CC1)NCCc1[nH]cnc12,inactive
8,O=C(NCCN1CCOCC1)c1ccc2c(c1)N(Cc1ccc(F)cc1)C(=O)CS2,inactive
9,Cc1ccc(C(=O)NCC(=O)NCC(c2cccs2)N2CCOCC2)cc1C (configuration not stated),inactive
10,C[C@@H]1CN([C@H](C)CO)C(=O)c2cc(NC(=O)Nc3ccc(C(F)(F)F)cc3)ccc2O[C@H]1CN(C)C(=O)NC1CCCCC1,inactive
11,CCCN(C)C1CN(Cc2cn(Cc3ccc(C)cc3)nn2)S(=O)(=O)C1 (configuration not stated),inactive
12,COc1ccccc1N1CCN(Cc2cnc3ccc(Cl)cn23)CC1,inactive
13,C[C@H]1CN([C@@H](C)CO)C(=O)c2cccc(NC(=O)C3CCCCC3)c2O[C@@H]1CN(C)Cc1ccc(C(=O)Nc2ccccc2N)cc1,inactive
14,C[C@@H]1CCCCO[C@@H](CN(C)C(=O)Nc2cccc3ccccc23)[C@H](C)CN([C@H](C)CO)C(=O)c2cc(NC(=O)CCC(F)(F)F)ccc2O1,inactive
15,CCOC(=O)C1CCCN(c2c(N3CCOCC3)c(=O)c2=O)C1 (configuration not stated),inactive
16,O=C(CN1CCN(C(=O)C2CCC2)CC1)Nc1ccc(F)cc1,inactive
17,CCCCNC(=O)O[C@H]1C[C@@H]2CCN3C(=O)CCC[C@H]([C@H]1Cc1ccccc1)[C@H]23,inactive
18,Cn1cnc(S(=O)(=O)N[C@@H]2CC[C@H](CC(=O)NCC3CCCCC3)O[C@@H]2CO)c1,inactive
19,CCC1(c2ccccc2)NC(=O)N(CC(=O)Nc2ccccc2C(=O)N2CCCCC2)C1=O (configuration not stated),inactive
20,CS(=O)(=O)c1cccc(-c2nnc(NC(=O)c3ccc(S(=O)(=O)N4CCCC4)cc3)o2)c1,inactive
21,Clc1cc(Br)ccc1OCCOCCN1CCCC1,inactive
22,Clc1cc(Br)ccc1OCCCn1ccnc1,inactive
23,c1cc(-c2ccc(N3CCOCC3)cc2)n2cnnc2c1,inactive

row,Compound,outcome
1,COc1ccc(C2CC(c3ccccc3)=NN2S(=O)(=O)c2ccccc2)c(OC)c1 (configuration not stated),inactive
2,O=C(C[C@@H]1CC[C@@H]2[C@H](COC[C@H](O)CN2CC2CCOCC2)O1)N1CCOCC1,inactive
3,C[C@H](NC(=O)CCCOc1ccc(Cl)cc1Cl)c1nnc2ccccn12,inactive
4,Cc1ccc(NC(=O)c2nc[nH]c2C(=O)N[C@@H](C)C(=O)OC(C)(C)C)cc1,inactive
5,Cc1ccc(NC(=O)c2ccc3c(c2)OCO3)cc1Cl,inactive
6,COc1ccc(OC)c(CN2C(=O)CN(S(C)(=O)=O)CC2(C)C(=O)NCc2ccccc2)c1 (configuration not stated),inactive
7,CNC(=O)C[C@H]1CC[C@@H]2[C@H](COC[C@@H](O)CN2C(=O)Nc2ccc3c(c2)OCO3)O1,inactive
8,CN(C)C1(CNC(=O)C2CCN(S(=O)(=O)c3ccccc3C(F)(F)F)CC2)CCCCC1,inactive
9,CC(C)(C)c1ccc(NC(=O)NC2CCCc3ccccc32)cc1 (configuration not stated),inactive
10,Cc1ccnc(NC(=O)c2ccc(Cl)c(S(=O)(=O)N3CCCC3)c2)c1,inactive
11,COc1cccc(NC(=O)CN(C)C(=O)c2cccc(S(=O)(=O)N3c4ccccc4CC3C)c2)c1 (configuration not stated),inactive
12,O=C(O)[C@]1(S(=O)(=O)c2ccccc2)C[C@@H]2ON=C(c3cccc(Br)c3)[C@@H]2C1,inactive
13,COc1cccc(-c2ncc3ccccc3c2COC(=O)c2ccc(F)cc2)c1,inactive
14,COc1ccc(C(N)c2csc(Nc3cc(Oc4ccccc4)ncn3)n2)cc1 (configuration not stated),inactive
15,CCN1[C@H](C(=O)NCCCN(C)C)[C@@H](CO)[C@@H]2Cn3c(ccc(-c4cccc(F)c4)c3=O)[C@@H]21,inactive
16,Cc1nc(CCNC(=O)CC2C(=O)NCCN2CC(C)C)nc2c1CCC2 (configuration not stated),inactive
17,CCCS(=O)(=O)N1CCCC(C(=O)NCCc2cccc(C)c2)C1 (configuration not stated),inactive
18,C[C@@H]1CN([C@@H](C)CO)S(=O)(=O)c2ccc(-c3ccncc3)cc2O[C@H]1CN(C)C(=O)CC1CC1,inactive
19,CC(=O)NC[C@H]1[C@H](c2ccc(-c3ccccc3F)cc2)[C@@H](CO)N1C(=O)C1CC1,inactive
20,N#C[C@@H]1[C@H](c2ccc(-c3ccccc3F)cc2)[C@H](CO)N1C(=O)C1CC1,inactive
21,CCCNC(=O)C1(C)CCCN(Cc2ccc(C#N)cc2)C1 (configuration not stated),inactive
22,O=C(c1cc(-c2cccs2)on1)N1CCCc2ccccc21,inactive
23,O=C1CCN(CCc2ccccc2)CCN1[C@H](COc1ccccc1)c1ccccc1,inactive

row,Compound,outcome
1,O=C1CN(C(=O)COC(=O)c2c(F)cccc2Cl)c2ccccc2N1,inactive
2,COc1ccc(NC(=O)COC(=O)c2c(C)noc2C)cc1Cl,inactive
3,C[C@H]1[C@H](c2ccccc2)C[C@@H](C(=O)O)C1(C)C,inactive
4,COc1c(Cl)cc(Br)c(OC)c1C(=O)NC(=O)Nc1nc(C)cc(C)n1,inactive
5,CCCc1nc2c(C)cc(Br)cn2c1Cc1ccc(OC)cc1C,inactive
6,CCN(c1ccccc1)S(=O)(=O)c1ccc(C(=O)N2CCN(c3ccccc3F)CC2)cc1,inactive
7,CCCN1C[C@H](C)[C@H](OC)CN(C)C(=O)c2cc(NS(=O)(=O)c3cn(C)cn3)ccc2OC[C@@H]1C,inactive
8,C#CCNC(=O)C[C@@H]1C[C@@]2(C(=O)OC)CCCCC=C2N(Cc2cccc3ccccc23)C1=O,inactive
9,COc1ccc2c3c([nH]c2c1)[C@H](CO)N(C(=O)c1ccccc1)CC31CN(S(=O)(=O)c2cccs2)C1,inactive
10,COc1cccc(S(=O)(=O)N2CC3(CN(C(=O)Nc4ccc(F)cc4)[C@H](CO)c4[nH]c5cc(OC)ccc5c43)C2)c1,inactive
11,COc1ccccc1NC(=O)N1CCN(c2ccccn2)CC1,inactive
12,CCOC(=O)C[C@H]1c2ccccc2S(=O)(=O)N1c1ccccc1,inactive
13,O=C(Nc1ccc(Cl)cc1)N(CCCN1CCOCC1)Cc1cccs1,inactive
14,NC[C@H](Cc1ccccc1)NCCCCC1CCCCC1,inactive
15,CO[C@@H](CN(C)C(=O)c1cc(Cl)cc(Cl)c1)[C@H](C)CN(C(=O)Nc1ccc(F)cc1)[C@@H](C)CO,inactive
16,COc1cccc(CNC(=O)[C@H]2CCCN2C(=O)C2CCCN2C(=O)c2ccc(OC)c(F)c2)c1 (some centres not stated),inactive
17,CCCNC(=O)[C@H]1[C@H](CO)[C@H]2Cn3c(cccc3=O)[C@H]2N1Cc1ccccc1Cl,inactive
18,COc1ccc(-c2sc3cc4c(cc3c2C#Cc2cncn2C)OCO4)cc1,inactive
19,CC(=O)Nc1cccc(OCCCNC(=O)c2ccc(C(C)(C)C)cc2)c1,inactive
20,CC(C)(C)c1ccc(C(=O)Nc2ccc3c(c2)C(=O)NC3=O)cc1,inactive
21,CN1C(=O)c2cc(NC(=O)NCc3ccccc3)ccc2OC[C@H]2O[C@H](CC(=O)NCC3CCCCC3)CC[C@H]21,inactive
22,Cc1ccccc1OCCC(=O)OCC(=O)NCCc1ccc(S(N)(=O)=O)cc1,inactive
23,C[C@H](CO)N1C[C@H](C)[C@@H](CN(C)Cc2ccc3c(c2)OCO3)OCCCC[C@H](C)Oc2ccc(N(C)C)cc2C1=O,inactive

row,Compound,outcome
1,CSc1ccccc1NC(=O)c1cc2c(=O)n3ccccc3nc2s1,inactive
2,CCN(CC)CCCNc1nc(C)cc(COC)c1C#N,inactive
3,O=C(OCc1ccccc1)N1CCCC2CC1c1ccccc12 (configuration not stated),inactive
4,CCCCN(C(=O)c1ccc2c(c1)NC(=O)CS2)c1ccccc1,inactive
5,COc1cccc(OC)c1C(=O)N1CCN(Cc2c[nH]c3ccccc23)CC1,inactive
6,O=C(c1ccc(CNc2c(N3CCCC3)c(=O)c2=O)cc1)N1CCN(C2CCCCC2)CC1,inactive
7,CCOc1ccccc1-c1nnc(CS(=O)(=O)c2ccccc2)o1,inactive
8,CCOC(=O)c1ccc(NC(=O)c2nc[nH]c2C(=O)NC2CCN(C(=O)OC(C)(C)C)CC2)cc1,inactive
9,Cc1cccc(N(C)c2cc(C)nc3nc(C)nn23)c1,inactive
10,COCc1cccc(-c2csc(C(N)c3ccc(F)c(F)c3)n2)c1 (configuration not stated),inactive
11,COc1ccc(S(=O)(=O)N2CCCCN3[C@H](CO)[C@H](c4ccc(C5=CCCC5)cc4)[C@@H]3C2)cc1,inactive
12,COC(=O)c1ccc(NC(=O)C2CC3CCC2C3)cc1 (configuration not stated),inactive
13,COc1ccc(C2(C)CC(C)(C)Nc3ccccc32)cc1 (configuration not stated),inactive
14,CC(C)(O)C#Cc1ccc([C@@H]2[C@@H](CO)N3CCCCN(C(=O)c4ccc(F)cc4)C[C@@H]23)cc1,inactive
15,O[C@@H]1CN(Cc2cccs2)[C@@H](c2ccccc2)C[C@H]1n1cc(-c2ccc(F)cc2)nn1,inactive
16,COC(=O)c1c(NC(=O)CC2Sc3ccc(C(F)(F)F)cc3NC2=O)sc(C)c1C (configuration not stated),inactive
17,COC(=O)c1ccc2nc(-c3ccc(F)cc3)c(Cc3ccccc3OC)n2c1,inactive
18,CC(C)C(NS(=O)(=O)c1ccc2c(c1)C(C)(C)C(=O)N2C)C(=O)NCc1ccccc1Cl (configuration not stated),inactive
19,COc1ccc2c3c(n(C)c2c1)[C@H](CO)N(C(=O)Nc1ccccc1F)CC31CN(C)C1,inactive
20,C[C@H]1CN([C@@H](C)CO)C(=O)c2cc(NC(=O)CCCN(C)C)ccc2O[C@@H]1CN(C)S(=O)(=O)c1ccc(Cl)cc1,inactive
21,Cc1ccccc1OCCCCN1CCCCC1,inactive
22,Cc1ccc(SC[C@H](Cc2ccccc2)N2CC[C@@H](C)CCC2=O)cc1,inactive
23,CC(C)c1ccc(NC(=O)Nc2nc(C(N)c3ccccc3Cl)cs2)cc1 (configuration not stated),inactive
